Source: PubChem BioAssay (NCI)
This is part of a sample that, as a whole, favours compounds with a hit. Of some 83,000 tested, about 20% had one in any assay.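 96-well plates, one dose, 48 hours. Percent growth reported; active if below 10.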 Calls of active or inactive are those of the source.

These compounds were tested on IGROV1 ovarian (assay: NCI-60 one-dose screen, 48 h (100 = growth as untreated, 0 = no growth, -100 = all killed)). Conditions: 10 µM unless noted.
Experimental: Growth inhibition of the IGROV1 human tumor cell line is measured as a screen for anti-cancer activity. Cells are grown in 96 well plates and exposed to the test compound for 48 hours. Compounds are tested at a single concentration, which is 10^-5 M for most compounds. The reported endpoint is percent growth (GI% or GIPRCNT), where numbers from 0 - 100% represent growth inhibition, and numbers from -100% - 0 represent cell death. For example, a value of 40 represents 60% growth inhibition. A value of 0 means no net growth occurred over the course of the experiment. A value of -40 indicates 40% of cells at the beginning of the experiment died by the end of the experiment. A value of -100 means all cells are dead at the end of the experiment.
NCI-60 Human Tumor Cell Lines Screen was performed using the standard one-dose NCI protocol, which is described in more detail at https://dtp.cancer.gov/discovery_development/nci-60/default.htm.
Compounds with GIPRCNT values below 10 were considered active. Activity score was based on GIPRCNT using the following formula: […]
Score is 0 for GIPRCNT values of 100 or above, 50 for GIPRCNT values of 0, and 100 for GIPRCNT values of -100.
`CCCCn1c(-c2ccc(F)cc2)nc2cc(OC)c(OC)cc2c1=O` was tested, and the growth was 79.4% (inactive). With `Oc1ccc(Nc2ncnc3c2sc2ncccc23)cc1` the growth was 52.3% (inactive). For `COc1ccc2[nH]c(O)c(/C=c3/ccc4c(c3)N=C(c3ccc(C(F)(F)F)cc3)N=4)c2c1`, the growth was 55.2% (inactive). With `O=C1c2ccccc2C(=O)c2c1oc1ccc3ccccc3c21` the growth was 80.2% (inactive). For `O=C(Nc1ccccc1)C(CCCCN1C(=O)c2ccccc2C1=O)N1C(=O)c2ccccc2C1=O` (stereo not given), the growth was 110% (inactive). For `Cc1[nH]n(C(=O)c2ccncc2)c(=O)c1N=Nc1ccc(O)c(C(=O)O)c1`, the growth was 94.7% (inactive). In the case of `COc1cc(NCCCCC(C)N)c2nccc(C)c2c1` (stereo not given), the growth is reported as 71.3% (inactive). `CCCCC(CCc1ccccn1)C(=O)c1ccccc1` (stereo not given) was tested, and the growth was 101% (inactive). In the case of `COc1cc(C2CC(c3ccc(Nc4ccnc5cc(Cl)ccc45)cc3)=NN2c2ccccc2)cc(OC)c1OC` (stereo not given), the growth is reported as 106% (inactive). With `NS(=O)(=O)c1ccc(N2N=C(c3ccc(Br)cc3)CC2c2cn(-c3ccccc3)nc2-c2ccc(Cl)cc2)cc1` (stereo not given) the growth was 93.8% (inactive). For `Cc1ccc2nc(CN(CCN(Cc3nc4ccc(C)cc4[nH]3)Cc3nc4ccc(C)cc4[nH]3)Cc3nc4ccc(C)cc4[nH]3)[nH]c2c1`, the growth was -95.2% (active). With `CN1CCN(Cc2ccc(NC(=O)c3cccc(C#Cc4cnc(N)c5ncccc45)c3F)cc2C(F)(F)F)CC1` the growth was 24.5% (inactive). `Cn1nc(C(F)(F)F)cc1-c1c[nH]c(OCc2ccc(Cl)cc2)c(-c2ccc(Cl)c(C(F)(F)F)c2)c1=O` was tested, and the growth was 24.1% (inactive). For `N#Cc1ccc(NC(=O)Nc2nc3ccc(OC(F)(F)F)cc3s2)cc1`, the growth was 13.2% (inactive). In the case of `CCN1CCN(Cc2ccc(NC(=O)c3nc4ccc5[nH]ncc5c4c4c3CCCC4)cc2C(F)(F)F)CC1`, the growth is reported as -47.6% (active). `COCCOCCOCc1n(Cc2ccc3ccccc3n2)c2ccccc2[n+]1Cc1ccc2ccccc2c1` was tested, and the growth was -9.44% (active). In the case of `CC(OC(=O)Nc1cccc(Cl)c1)C(=O)O` (stereo not given), the growth is reported as 104% (inactive). `COc1ccc([C@@H]2[C@@H](Oc3ccccc3)C(=O)N2c2cc(OC)c(OC)c(OC)c2)cc1F` was tested, and the growth was 18.5% (inactive). `O=C(/C=C/c1ccccc1)n1c(-c2ccccc2)nc2ccccc21` was tested, and the growth was 105% (inactive). `COc1ccc2cc(-c3nc(C)c(C(C)=O)c(-c4ccc(C)cc4)n3)ccc2c1` was tested, and the growth was 101% (inactive). `CC(=O)N(C)c1ccc(Nc2cc(C)[nH]c3ccc4ncnc4c23)cc1` was tested, and the growth was 1.11% (active). For `O=C(Nc1ccc(Oc2ccc(NC(=O)Nc3ccccc3Cl)cc2)cc1)Nc1ccccc1Cl`, the growth was -62.3% (active). With `Nc1ccc(N(O)/C=C2\C=CC=CC2=O)cc1N` the growth was 80.2% (inactive). With `N[C@@H](CO)C(=O)O` the growth was 110% (inactive). For `CCCc1n(Cc2ccc3ccccc3c2)c2ccccc2[n+]1Cc1ccc2ccccc2c1`, the growth was -64.8% (active). In the case of `CC(C)(C)NC(=O)C(OC(=O)C1CCc2cc(F)ccc2O1)c1ccccc1Cl` (stereo not given), the growth is reported as 92.8% (inactive). With `ClCc1cccc(CSc2ncnc3c2ncn3Cc2cccc(CCl)c2)c1` the growth was 14% (inactive). In the case of `COc1ccc(C(=O)c2cc(C)c(OC)c(C)c2)cc1OC(=O)CCl`, the growth is reported as 25.7% (inactive). With `Oc1[nH]c2ccc(Cl)cc2c1/C=c1/ccc2c(c1)N=C(c1ccc(F)cc1)N=2` the growth was 5.76% (active). In the case of `C=CCn1c(C)nc2cc(Nc3nc(N4CCOCC4)nc4nc[nH]c34)ccc21`, the growth is reported as 72.9% (inactive). With `COc1ccc2nc(C)cc(Nc3ccccc3O)c2c1` the growth was 44.9% (inactive). For `CC(C)N=C1CCCC1C(=S)SSC(=S)C1CCCC1=NC(C)C` (stereo not given), the growth was 52.8% (inactive). With `O=C(c1ccccc1)N(CCCCl)C(=O)N(CCCCl)C(=O)c1ccccc1` the growth was 90.7% (inactive). `COc1cc(NC(C)CCCN)c2ncccc2c1Oc1ccc(Cl)cc1` (stereo not given) was tested, and the growth was 64.6% (inactive). With `O=C(NCCNC(=O)c1cc(S(=O)(=O)NCCc2ccccc2)c(O)c(O)c1O)c1cc(S(=O)(=O)NCCc2ccccc2)c(O)c(O)c1O` the growth was 31.5% (inactive). `CC(=O)Nc1ccc(Cl)cc1Cl` was tested, and the growth was 60.8% (inactive). With `CCCCn1c(C)nc2ccc(Nc3nc(Cl)nc4nc[nH]c34)cc21` the growth was 68.2% (inactive). With `Oc1c(C(c2ccc(F)cc2)N2CCCCC2)ccc2cncnc12` (stereo not given) the growth was 9.64% (active). In the case of `NS(=O)(=O)c1ccc(N2N=C(c3cccs3)CC2c2ccccc2O)cc1` (stereo not given), the growth is reported as 12.7% (inactive). For `Cc1cc(C)c2c(n1)sc1c(Nc3ccc(Cl)cc3Cl)ncnc12`, the growth was 69.5% (inactive).
